From PubChem BioAssay
Calls of active or inactive are those of the source.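 Rule for the calls, unless noted: active = mean inhibition over 43.08%, the solvent-only control mean plus 3 SD; inactive = the rest.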

What was measured:
[1] = biological target: Nuclear receptor coactivator 3 (Homo sapiens) (UniProt Q9Y6Q9); experiment: NCOA3 GAL4-fusion reporter inhibition – cell-based, luminescence, quadruplicate, confirmation (AID 588792); conditions: HEK293 GAL4-SRC3 luciferase reporter, at 3.6 µM, active compounds read high;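 note: 0% = DMSO treated cells and 100% = gossypol at 36 µM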
[2] = system: transactivating tegument protein VP16 (Human herpesvirus 1), Gal4-VP16 luciferase reporter; experiment: repression of VP16-driven luciferase reporter – cell-based, luminescence, high throughput, counter-screen for SRC3 inhibitor project (AID 588794; in the data active = inhibition above about 30%); conditions: mammalian cells, at 3.6 µM, active compounds read high

Chain of Nuclear receptor coactivator 3 (Homo sapiens) (Q9Y6Q9 whole entry, looked up, the tested form may be a part): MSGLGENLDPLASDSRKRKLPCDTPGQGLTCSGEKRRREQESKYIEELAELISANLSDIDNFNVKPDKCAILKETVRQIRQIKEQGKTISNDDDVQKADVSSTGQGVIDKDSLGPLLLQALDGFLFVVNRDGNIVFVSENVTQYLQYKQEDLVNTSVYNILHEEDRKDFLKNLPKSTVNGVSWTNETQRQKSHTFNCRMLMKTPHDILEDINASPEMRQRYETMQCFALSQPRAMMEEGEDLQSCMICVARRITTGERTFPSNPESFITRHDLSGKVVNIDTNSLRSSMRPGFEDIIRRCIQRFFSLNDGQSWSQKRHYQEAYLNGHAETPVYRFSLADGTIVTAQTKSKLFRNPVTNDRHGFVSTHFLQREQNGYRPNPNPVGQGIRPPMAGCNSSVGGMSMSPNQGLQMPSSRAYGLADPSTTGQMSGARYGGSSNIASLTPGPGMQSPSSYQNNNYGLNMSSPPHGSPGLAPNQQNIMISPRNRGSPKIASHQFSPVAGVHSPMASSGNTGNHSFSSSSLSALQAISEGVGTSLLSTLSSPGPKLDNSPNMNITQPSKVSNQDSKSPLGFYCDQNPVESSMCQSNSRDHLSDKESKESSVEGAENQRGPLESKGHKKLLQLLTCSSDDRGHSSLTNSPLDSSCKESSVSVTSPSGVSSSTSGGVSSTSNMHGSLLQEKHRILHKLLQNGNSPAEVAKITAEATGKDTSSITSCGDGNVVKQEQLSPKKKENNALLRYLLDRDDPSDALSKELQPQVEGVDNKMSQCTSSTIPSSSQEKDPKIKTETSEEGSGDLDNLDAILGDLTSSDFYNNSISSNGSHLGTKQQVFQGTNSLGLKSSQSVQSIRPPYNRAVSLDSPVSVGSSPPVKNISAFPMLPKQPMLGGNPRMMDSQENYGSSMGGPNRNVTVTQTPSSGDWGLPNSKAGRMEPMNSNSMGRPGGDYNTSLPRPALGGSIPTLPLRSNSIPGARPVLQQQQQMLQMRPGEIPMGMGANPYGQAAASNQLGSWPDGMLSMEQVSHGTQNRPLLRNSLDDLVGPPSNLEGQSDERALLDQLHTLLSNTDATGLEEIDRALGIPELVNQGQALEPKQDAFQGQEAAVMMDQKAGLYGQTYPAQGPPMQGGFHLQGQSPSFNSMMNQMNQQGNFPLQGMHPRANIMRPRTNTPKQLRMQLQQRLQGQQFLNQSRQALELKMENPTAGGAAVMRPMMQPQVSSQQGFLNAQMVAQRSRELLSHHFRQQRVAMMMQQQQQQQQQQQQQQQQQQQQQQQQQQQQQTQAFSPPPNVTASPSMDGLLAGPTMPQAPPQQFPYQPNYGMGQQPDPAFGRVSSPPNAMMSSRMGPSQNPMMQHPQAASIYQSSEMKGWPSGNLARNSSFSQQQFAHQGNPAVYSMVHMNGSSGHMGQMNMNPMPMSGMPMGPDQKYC

## O=c1cc(CNc2cc(C(F)(F)F)cc(C(F)(F)F)c2)nc2sccn12
[1]
  inhibition: 4.27% (inactive)
[2]
  inhibition: 3.94% (inactive)

## CCOc1cccc(-n2nnnc2-c2ccc(OC)cc2)c1
[1]
  inhibition: 7.46% (inactive)
[2]
  inhibition: 14.6% (inactive)

## COC(=O)N/N=C/c1cn(Cc2ccc(Cl)cc2Cl)c2ccccc12
[1]
  inhibition: 18.6% (inactive)
[2]
  inhibition: 0.26% (inactive)

## Nc1ccccc1SCC(=O)Nc1nc(-c2ccccc2)cs1
[1]
  inhibition: 25% (inactive)
[2]
  inhibition: 48.4% (active)

## Cc1[nH]c2ccccc2c1C(=O)CN1C(=O)NC2(CC(C)CC(C)(C)C2)C1=O (stereo not drawn)
[1]
  inhibition: 11.9% (inactive)
[2]
  inhibition: -5.15% (inactive)

## O=S(=O)(NC1=NCCC1)c1cccc(NS(=O)(=O)c2ccc(OC(F)(F)F)cc2)c1
[1]
  inhibition: -6.28% (inactive)
[2]
  inhibition: -8.52% (inactive)

## Oc1c(CN2CCCCC2)cc(COCc2ccccc2)c2cccnc12
[1]
  inhibition: 75.2% (active)
[2]
  inhibition: 66.7% (active)

## S=C(Nc1cccc2ccccc12)NN1CCCCCC1
[1]
  inhibition: 43.8% (active)
[2]
  inhibition: 33% (active)

## COc1ccc(C(=O)C2CCCN(Cc3cccn3-c3ccccn3)C2)c(C)c1 (stereo not drawn)
[1]
  inhibition: 26.1% (inactive)
[2]
  inhibition: 9.76% (inactive)

## O=C(Nc1ccc([N+](=O)[O-])cc1)Nc1nc(-c2ccc(Cl)s2)cs1
[1]
  inhibition: 60.4% (active)
[2]
  inhibition: 71.6% (active)

## Cc1cccc(NC(=S)N(CCCN2CCOCC2)Cc2cn(C)c3ccccc23)c1
[1]
  inhibition: -2.78% (inactive)
[2]
  inhibition: -2.77% (inactive)

## Cc1cc(C)n(Cc2ccc(NC(=O)c3ccc(COc4ccccc4Br)cc3)cc2)n1
[1]
  inhibition: -0.48% (inactive)
[2]
  inhibition: 20.2% (inactive)

## COC(=O)c1ccccc1NC1=C/C(=N\S(=O)(=O)c2cccs2)c2ccccc2C1=O
[1]
  inhibition: 2.2% (inactive)
[2]
  inhibition: 6.65% (inactive)

## O=C(Nc1nc(-c2ccccn2)cs1)c1ccc(F)c(S(=O)(=O)N2CCOCC2)c1
[1]
  inhibition: 28% (inactive)
[2]
  inhibition: 33.5% (active)

## CN1/C(=C\C(=O)C[n+]2cccc(Br)c2)C(C)(C)c2ccccc21
[1]
  inhibition: 25.3% (inactive)
[2]
  inhibition: 21.2% (inactive)

## O=S(=O)(CC(CN1CCCCC1)N1CCCCC1)c1ccc2ccccc2c1 (stereo not drawn)
[1]
  inhibition: 4.5% (inactive)
[2]
  inhibition: 6.94% (inactive)

## COc1ccc(CCNc2ncnc3sccc23)cc1OC
[1]
  inhibition: 12% (inactive)
[2]
  inhibition: 42.6% (active)

## CCCC(=O)NC(c1ccc(C(C)C)cc1)c1ccc2cccnc2c1O (stereo not drawn)
[1]
  inhibition: 74.5% (active)
[2]
  inhibition: 73.2% (active)

## O=C(NCc1cccs1)C1CCCN(C(=O)Nc2ccc(F)cc2)C1 (stereo not drawn)
[1]
  inhibition: -1.07% (inactive)
[2]
  inhibition: 5.59% (inactive)
